Rows were chosen to be rich in hits. Some 2.3% of all compounds tested hit in one or more screens of this group.
M1 PAM – human M1 muscarinic receptor positive allosteric modulators, primary screen, CHO-K1 cells, Fluo-8 calcium fluorescence, 1536-well. Muscarinic acetylcholine receptor M1 (Homo sapiens), P11229. CHO-K1 hM1, ACh EC20; 0% = ACh EC20, 100% = maximal ACh. activation, % at 3 µM. actives 0.088% (n = 360,000); in the data active = activation above about 19%, passing the limit was not always enough
Target sequence (P11229 whole entry, looked up): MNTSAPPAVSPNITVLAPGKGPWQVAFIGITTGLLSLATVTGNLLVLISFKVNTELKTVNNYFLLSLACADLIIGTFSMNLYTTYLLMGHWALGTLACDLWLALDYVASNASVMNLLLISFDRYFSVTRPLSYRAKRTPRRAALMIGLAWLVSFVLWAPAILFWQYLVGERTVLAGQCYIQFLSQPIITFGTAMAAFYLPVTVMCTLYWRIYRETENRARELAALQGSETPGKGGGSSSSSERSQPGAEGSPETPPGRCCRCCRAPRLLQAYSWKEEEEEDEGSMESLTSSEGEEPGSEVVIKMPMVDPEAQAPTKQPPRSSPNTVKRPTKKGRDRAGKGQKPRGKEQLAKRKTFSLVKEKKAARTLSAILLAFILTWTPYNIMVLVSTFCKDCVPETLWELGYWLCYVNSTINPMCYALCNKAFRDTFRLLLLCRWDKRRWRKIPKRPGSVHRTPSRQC
M1 ag – human M1 muscarinic receptor agonists, primary screen, Fluo-8 calcium fluorescence, CHO-K1 cells, HTS; Muscarinic acetylcholine receptor M1 (Homo sapiens), P11229; actives 0.33% (n = 360,000); activation, % at 3 µM; CHO-K1 hM1, agonist mode; 0% DMSO, 100% acetylcholine EC100;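 active = activation above the run's mean compound activation plus 3 SD, cut at about 16% in these data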;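 also: peak over basal fluorescence ratio within a 140 s kinetic read after compound addition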
CHO-K1 Ca PAM – nonselective calcium activators in parental CHO-K1 cells, primary screen, counter-screen for M1 PAM project, cell-based, Fluo-8 calcium fluorescence, full deck, 1536-well. ATP EC20; 0% at ATP EC20, 100% at ATP max. activation, % at 3 µM. actives 0.02% (n = 360,000);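 active = activation above the run cutoff, the mean activation of all test compounds plus 3 SD, cut at about 40% in these data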;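 also: peak over basal fluorescence ratio in a 140 s read after ATP addition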
M1 antag – human M1 muscarinic receptor antagonists, primary screen, CHO-K1 cells, Fluo-8 calcium fluorescence, 1536-well | Muscarinic acetylcholine receptor M1 (Homo sapiens), P11229 | CHO-K1 hM1, ACh EC80 antagonist | inhibition, % at 3 µM | actives 1.3% (n = 360,000) | AID 588852, 2011;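 active = percent inhibition above its own plate's cutoff, namely the mean of that plate's compound wells plus 3 SD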;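 also: peak over basal fluorescence ratio during 140 s after agonist addition; 0% = ACh EC80 plus DMSO and 100% = DMSO alone without agonist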
CHO-K1 Ca antag – counter-screen for M1 antagonists: effect in parental CHO-K1 cells | ATP-induced calcium, Fluo-8 fluorescence | inhibition, % at 3 µM | actives 0.6% (n = 360,000);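 active = inhibition above a per-plate cutoff, the plate's mean sample inhibition plus 3 SD, cut at about 24% in these data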;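 also: 0% = DMSO plus EC80 ATP and 100% = DMSO alone without ATP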
CHO-K1 Ca ag – counter-screen for M1 agonists: effect in parental CHO-K1 cells | actives 0.48% (n = 360,000) | Fluo-8 calcium fluorescence; scaled to maximal ATP response, vehicle zero | activation, % at 3 µM | AID 602248, 2012; in the data active = activation above about 15%;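 also: untransfected CHO-K1 host cells lacking M1 receptor as counterscreen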
Active calls of the source: *.

SMILES | M1 PAM | M1 ag | CHO-K1 Ca PAM | M1 antag | CHO-K1 Ca antag | CHO-K1 Ca ag
O=C(Cc1c(F)cccc1Cl)NNC(=S)Nc1ccc(S(=O)(=O)Nc2ncccn2)cc1 | 4 | -3 | 9 | -4 | -7 | 1
N#Cc1c(N)[nH]c(=S)c(C#N)c1-c1ccccc1 | 5 | -4 | -4 | -3 | 24* | 0
Cc1cccc[n+]1CCCCCCCCCC[n+]1ccccc1C | -14 | -5 | 4 | 18 | -2 | 1
CC(C)C(=O)N1CCN(c2ccccc2NC(=O)c2ccc(C#N)cc2F)CC1 | 4 | -6 | 5 | 9 | -2 | 22*
O=C(Cc1ccccc1)N1CCc2ccccc21 | 8 | -7 | 14 | -5 | -5 | 0
CC1CCCC(NC(=O)c2ccc3c(SCC(=O)O)c4c(nc3c2)CCC4)C1C (stereo unspecified) | -6 | -2 | 11 | 39* | -11 | 0
O=C(Nc1ccc(N2CCCC2)cc1)c1ccc(Cl)cc1Cl | 7 | -6 | 1 | -11 | -3 | 0
CCOC(=O)C1CCN(C/C=C/c2ccccc2)CC1 | 4 | -3 | 21 | -15 | -13 | 1
CN(C)CCOc1ccc2c(c1)Sc1ccccc1CC2=O | -6 | 10 | -1 | 9 | 9 | 4
CC(C(=O)Nc1cccc(S(=O)(=O)N2CCOCC2)c1)N1CCN(c2ccc(F)cc2)CC1 (stereo unspecified) | 11 | -9 | 22 | -6 | -7 | 4
Cc1ccc(C(=O)NNC(=S)NC(=O)c2ccc(Cl)cc2Cl)cc1 | -25 | 105* | -13 | 46* | 13 | 107*
Cc1cccc(C(=O)NNC(=S)NC(=O)c2ccccc2)c1 | -28 | 97* | -32 | 38 | 35* | 100*
CCC(C)[C@H](Nc1nc(-c2ccccc2)nc2c1oc1ccccc12)C(=O)O (stereo partly specified) | 1 | -5 | 16 | -5 | 0 | 1
CCc1ccc(Nc2n[n+](-c3ccccc3)c(-c3ccc(OCc4ccccc4)cc3)s2)cc1 | 0 | -6 | 30 | 5 | -10 | 0
O=C(Nc1ccc(N2CCOCC2)cc1)C1(c2ccc(Cl)cc2)CCC1 | 10 | 17* | 27 | -19 | -16 | 8
CCOC(=O)C1(Cc2ccccc2)CCCN(Cc2ccncc2)C1 (stereo unspecified) | 3 | -4 | 10 | -3 | -13 | 1
CC(C)(C)c1ccc(OCCCNC2CCCC2)cc1 | -30 | -10 | -8 | 22* | 16 | 4
CC/C(=N\NC(=O)CSCc1ccccc1Cl)c1ccc2c(c1)OCCO2 | 3 | -7 | 15 | -4 | -5 | 3
COc1ccc([C@@H]2C[C@H]3[C@@H](CN2S(=O)(=O)c2ccccc2)C(=O)C[C@@H](c2cccc(Cl)c2)N3S(=O)(=O)c2ccc(C)cc2)cc1 | -2 | -2 | 9 | 21 | 24* | 2
O=C(O)c1ccc(/C=C/c2nc3sc4c(c3c(=O)[nH]2)CCC4)cc1 | 8 | -4 | 9 | -6 | -9 | 1
O=C(O)COc1ccc(-c2nnn(CC(=O)O)n2)cc1 | 7 | -5 | 19 | -13 | -13 | 1
CCSc1nc2ccccc2c(=O)n1CCc1ccc(OC)c(OC)c1 | -10 | -3 | -18 | 25* | 8 | 3
COc1ccc(CCNC(=O)c2cc3c(=O)n4ccccc4nc3n(Cc3ccco3)c2=N)cc1OC | 0 | -3 | 14 | 0 | 28* | 3
Cc1ccc(NC(=O)c2cc([N+](=O)[O-])ccc2N2CCOCC2)cc1C | 7 | -5 | -13 | -5 | 8 | 0
C#CCOCCOCCOCCNc1nc(N2CCOCC2)nc(N2CCN(C(=O)CCCCCCCCCCNC(=O)[C@@H](CCC(=O)O)n3cc(CCCCCN)nn3)CC2)n1 | 8 | -1 | -10 | 9 | 8 | 0
SMILES | M1 PAM | M1 ag | CHO-K1 Ca PAM | M1 antag | CHO-K1 Ca antag | CHO-K1 Ca ag
O=C(O)C1CC=CCC1C(=O)Nc1ccccc1 (stereo unspecified) | 9 | -2 | -6 | -5 | 25* | 0
C=CCn1c(O)c(C(CC)=NCc2cccnc2)c(=O)[nH]c1=O | 11 | -1 | -5 | -1 | 25* | 0
Cc1ccccc1OCC(=O)NNC(=S)NC(=O)c1ccco1 | 7 | 18* | -6 | -2 | -2 | 0
C(=C\c1ccccc1)/CN1CCN(C(c2ccccc2)c2nnnn2C2CCCCC2)CC1 (stereo unspecified) | -26 | -6 | 3 | 43* | -10 | 0
COc1ccc(C)c2sc(N3CCCC3)nc12 | -3 | -5 | -1 | 2 | -1 | 0
Oc1cc(O)cc(/C=C/c2ccc(O)c(O)c2)c1 | -6 | 27* | -9 | -19 | 1 | 0
O=C(NCc1c(Cl)cccc1Oc1ccccc1)c1ccccc1 | 18 | -2 | 7 | -17 | 0 | 0
Cc1cc(C)cc(NC(=O)Nc2ccc3c(c2)N(C)C(=O)CS3)c1 | -29 | -2 | -2 | 44* | 21 | 13
C[C@@H]1CN([C@H](C)CO)C(=O)CCCn2cc(nn2)CO[C@H]1CN(C)S(=O)(=O)c1ccc(C#N)cc1 | 3 | -9 | 10 | -7 | -6 | 0
O=C(NCCCN1CCc2ccccc2C1)Nc1ccc(Br)cc1 | -14 | -1 | 19 | 44* | -4 | 6
CCOC(=O)C1CCCN(C(=O)Nc2cccc(Cl)c2)C1 (stereo unspecified) | -24 | 55* | 24 | 20 | -12 | 1
CC(C(=O)NC1CCCCC1)N1CCN(C)CC1 (stereo unspecified) | 6 | -1 | 7 | -14 | -10 | 0
Cc1onc(-c2ccccc2)c1C(=O)Nc1ncc([N+](=O)[O-])s1 | -13 | 7 | 4 | 27 | 12 | 16*
O=C(NCCCN1CCOCC1)c1ccc(Sc2ccccc2Cl)c([N+](=O)[O-])c1 | -26 | -11 | 25 | 31* | -10 | 3
COc1cnc(-c2ccccn2)nc1Oc1ccc(Cl)cc1 | 9 | -2 | -6 | -5 | 24* | 0
CCn1c(C)nc2cc(C(=O)NNC(=S)Nc3ccc(OC)cc3)ccc21 | 9 | -2 | -11 | 0 | 6 | 0
COc1ccc(C(=O)OCCOc2cccc(Cl)c2)cc1S(=O)(=O)N1CCOCC1 | 3 | 0 | 6 | -7 | -4 | 4
O=C1C2C3C=CC(C4CC34)C2C(=O)N1c1cccc2ccccc12 (stereo unspecified) | 6 | 12 | 24 | -8 | -5 | 18*
Cc1ccc(NC(=O)COC(=O)c2cccc(C)c2[N+](=O)[O-])cc1S(=O)(=O)N1CCCCC1 | -12 | -2 | -2 | 28* | 3 | 9
